Source: PubChem (Broad Institute)
RAD54 inh: inhibitors of human RAD54 branch migration, primary screen, biochemical, fluorescence, single point; DNA repair and recombination protein RAD54-like (Homo sapiens), Q92698; RAD54 Holliday junction branch migration, FAM/BHQ fluorescence; inhibition, % at 10.4 µM; 360,000 tested, 0.14% active;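 active means mean normalized replicate activity at least 40 and at least half of replicates scoring 40 or more; inconclusive means only one of the two criteria met; inactive means mean below 40 and under half of replicates reaching 40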;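 further: 0% = median of neutral control wells and 100% = median of positive control wells; inhibitors cause a drop in the FAM fluorescence signal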
RAD52 anneal inh: RAD52 DNA annealing inhibitors, primary screen, biochemical, FRET, single point, set 2; DNA repair protein RAD52 homolog (Homo sapiens), P43351; recombinant RAD52 DNA annealing, FRET fluorescence; inhibition, % at 18.7 µM; 360,000 tested, 0.46% active; AID 651710, 2012;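 active means every replicate showing at least 50% inhibition; inconclusive means mean inhibition at least 50% but not in every replicate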
AF4-AF9 inh: inhibitors of AF4 peptide binding to AF9, primary screen, biochemical, AlphaScreen, biotin-AF4 peptide, FLAG-AF9, single point. Protein AF-9 (Homo sapiens), P42568. inhibition, % at 10 µM. 350,000 tested, 0.47% active;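 active means every replicate reaching a set inhibition limit, whatever the replicate mean, cut at about 25% in these data; inconclusive means mean inhibition reaches that limit but some replicates miss it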;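 further: 0% = plate neutral control median and 100% = total signal loss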
N-glyco inh: increase of ERlucT glycosylation luciferase signal, primary screen, N-linked glycosylation inhibitor project, D54 ERlucT cells, luminescence, set 2; AID 588692, 2011; 360,000 tested, 0.23% active; reporter increase, % at 12.5 µM; D54 ERlucT glycosylation luciferase reporter, 24 h; percent of 100 nM tunicamycin response;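 active means mean luciferase reporter signal, scaled so untreated is 0 and the glycosylation-blocking control 100, at or above a set limit in every replicate; inconclusive means mean reaches the limit but not every replicate does; inactive means mean below the limit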;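 further: luciferase carries N-glycosylation sites so blocking glycosylation raises the light; 0% = median of neutral control wells and 100% = median of 100 nM tunicamycin wells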
CASP6 VEID inh: human caspase-6 inhibitors, primary screen, biochemical, VEID-R110 fluorescence, single point, set 2; P55212; purified caspase-6, Z-VEID-R110 cleavage fluorescence; inhibition, % at 12.5 µM; 350,000 tested, 0.53% active;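 active means mean inhibition across replicates at least about 35%, with every replicate also reaching that limit, limit read from the data; inconclusive means only one of the two criteria met; inactive means neither criterion met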;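 further: 0% = median of neutral control wells and 100% = no fluorescence left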
Target sequence (P55212 24-179 limits assumed): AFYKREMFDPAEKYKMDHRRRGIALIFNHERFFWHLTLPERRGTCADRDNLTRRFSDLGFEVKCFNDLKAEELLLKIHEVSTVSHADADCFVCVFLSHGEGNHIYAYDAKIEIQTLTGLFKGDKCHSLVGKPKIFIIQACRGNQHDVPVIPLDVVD
Target sequence (P55212 194-293 limits assumed): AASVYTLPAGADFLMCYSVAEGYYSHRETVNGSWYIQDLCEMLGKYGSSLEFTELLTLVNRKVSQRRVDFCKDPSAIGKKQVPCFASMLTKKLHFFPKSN
Rad54 DNA ctr: DNA binding of candidate compounds, dose response, artefact control for RAD54 inhibitor project, biochemical, fluorescence polarization, cherry-pick | shares compounds with RAD54 inh | AC50, µM (series often up to 35 µM), for inactives: top-dose activity change, negative = DNA binding | Acridine orange-DNA displacement, 20 min | AID 651673, 2012 | 460 tested, 8% active;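 active means signal drop giving an AC50 within twice the top valid tested concentration of each sample, actives reach about 35 µM in these data; inactive means activity opposite to expected, plus the rest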;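 further: polarization loss reports compound binding to salmon sperm DNA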
AlphaScreen intf: AlphaScreen signal interference counter-screen, dose response, artefact control, biochemical, cherry-picked samples, luminescence. shares compounds with AF4-AF9 inh. AC50, µM (titrated, usually from 12 µM), inactives show at the top dose activity change, negative = inhibition. 530 tested, 45% active. AID 720494, 2013; cut-off not given, nearly all actives have AC50 up to about 14 µM
DNA binder FP: DNA-binding compounds via dye displacement, dose response, artefact control for RAD52 inhibitor project, biochemical, fluorescence polarization, cherry-pick. shares compounds with RAD52 anneal inh. Salmon sperm DNA/acridine orange FP displacement. AC50, µM. 1,000 tested, 8% active;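 active means fitted half-maximal concentration for signal loss at or below twice the highest dose tested, in every separate run, actives reach about 64 µM in these data; inconclusive means runs disagree, or flat partial signal loss, or poor fit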
An asterisk follows results filed as active; i = inactive; ? = inconclusive; nt = not tested or not shown. Compounds with a hit are over-represented: about 1.2% of the library has one in this group of screens.

SMILES	RAD54 inh	RAD52 anneal inh	AF4-AF9 inh	N-glyco inh	CASP6 VEID inh	AlphaScreen intf	others
O=C(Cc1ccccn1)N1CCCCN2[C@@H](CO)[C@@H](c3ccc(-c4ccccc4)cc3)[C@@H]2C1	1	-13	-2	nt	0	nt
CCC(=O)N1[C@@H]2Cn3c(ccc(C4=CCCC4)c3=O)[C@H]1[C@@H](C(=O)OC)[C@@H]2CO	-12	-6	5	nt	3	nt
O=C(Cc1cccnc1)N1CCCCN2[C@@H](CO)[C@H](c3ccc(/C=C/c4ccccc4)cc3)[C@@H]2C1	1	-22	10	nt	2	nt
C[n+]1c(-c2ccccc2)c2cc(N)ccc2c2ccc(N)cc21	88*	21	55*	-16	nt	8.5µM*
CN(C)C1C(=O)C(C(N)=O)=C(O)C2(O)C(=O)C3=C(O)c4c(O)cccc4C(C)(O)C3CC12 (stereo not drawn)	2	nt	nt	2	nt	nt
Cc1nccc2c1[nH]c1ccccc12	?	9	-6	1	-2	nt	Rad54 DNA ctr=-8%
Cn1ncnc2c(=O)n(C)c(=O)nc1-2	72*	nt	nt	-23	nt	nt	Rad54 DNA ctr=7%
CN(C)CC#Cc1ccc([C@@H]2[C@@H](CO)N3CCCCN(C(=O)Cc4ccccn4)C[C@@H]23)cc1	-6	37	3	nt	1	nt
Cc1ccc(-c2cc(-c3ccc(C)cc3)[n+](-c3ccc(C(=O)[O-])cc3)c(-c3ccc(C)cc3)c2)cc1	15	32	26*	7	7	-27%
COC(=O)[C@H]1[C@H](CO)[C@H]2Cn3c(ccc(C4=CCCCC4)c3=O)[C@@H]1N2C(=O)NC(C)C	8	5	1	nt	3	nt
O=C(Cc1cccnc1)N1CCCCN2[C@H](C1)[C@H](c1ccc(C#CC3CC3)cc1)[C@@H]2CO	-12	13	0	nt	0	nt
CCN1CCN(c2ccc(N)cc2)CC1	nt	90*	82*	1	-76	4.5µM*	DNA binder FP=53µM*
COC(=O)[C@@H]1[C@@H](CO)[C@@H]2Cn3c(ccc(-c4ccc(OC)cc4)c3=O)[C@H]1N2C(=O)c1ccccc1F	2	4	-16	nt	-1	nt
CCN1CCN(c2ccc(NC(C)=O)cc2Cl)CC1	nt	-10	-2	1	2	nt
NCC(O)c1cc(O)c(O)cc1F (stereo not drawn)	21	92*	53*	-2	nt	-19%	DNA binder FP=i
Nc1ccc(CCN2CCCC2)cc1	?	94*	?	1	-92	nt	Rad54 DNA ctr=6%
COc1ccc2c(c1)c(CCN)c(C)n2Cc1ccccc1	-35	14	33*	-4	-2	-30%
CN1CCN(c2ccc(N)cc2)CC1	97*	nt	nt	5	nt	nt	Rad54 DNA ctr=-14%
CCN1CCN(c2ccc(N)cc2C)CC1	nt	100*	43*	0	-69	12µM*	DNA binder FP=47µM*
CC(C)Nc1ccc(Nc2ccccc2)cc1	-3	11	?	6	1	-29%
O=C(O)c1ccccc1-c1ccc(C=C2C(=O)N(c3ccccc3)C(=S)N(c3ccccc3)C2=O)o1	-13	-105	-5	-2	37*	nt
Cc1ccccc1S(=O)(=O)N1[C@@H]2Cn3c(ccc(-c4cccnc4)c3=O)[C@H]1[C@@H](C(=O)O)[C@@H]2CO	-3	1	0	nt	-1	nt
O=C1CN=C(c2ccc(Br)cc2)c2c(sc3c2CCCC3)N1CCN1CCCCC1	0	-2	32*	-8	1	-37%
CN1CCN(c2ccc(N)c(N3CCN(C)CC3)c2)CC1	nt	nt	nt	-1	nt	nt
BrCCc1ccccc1	-7	-1	nt	2	1	nt
